According to PubChem BioAssay:
A number with no mark means an inactive call. The list shows a part of the results. Calls of active or inactive are those of the source.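 Rule for the calls, unless noted: active = inhibition above the mean over all tested compounds plus 3 SD, which no compound reached; inactive = the rest.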

Tests used:
[1] = system: TLR4-MyD88 interaction (human), BLA complementation; assay: TLR4-MyD88 association inhibitors, retest, confirmation, cell-based, HeLa CL3-4, BLA complementation, FRET ratio (AID 941;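 active = mean inhibition across three repeat runs above about 25% carried over from the earlier screen, limit read from the data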;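 note: plate controls were DMSO only for no effect and clavulanic acid blocking BLA at full dose for full effect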); details: CCF4 FRET ratio, at 8.4 µM, active compounds read high
[2] = inhibitors of full-length beta-lactamase reporter, confirmation, artefact control for TLR4-MyD88 binding inhibitor project, cell-based, HeLa, full-length BLA, CCF4 FRET ratio (AID 1237;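 active = mean inhibition over three repeats above about 26% taken from the earlier screen, limit read from the data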;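 note: HeLa cells stably expressing beta-lactamase reporter as counterscreen for TLR4-MyD88 inhibitors; 0% = DMSO and 100% = clavulanic acid full inhibition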); details: at 8.4 µM, active compounds read high
[3] = target: Insulin-degrading enzyme (Homo sapiens) (UniProt P14735); assay: human IDE inhibitors in live cells, confirmation, fluorescence polarization, HEK cells, FAbetaB substrate (AID 435028;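 active = mean inhibition across triplicate wells above the cutoff set by the earlier primary insulin-degrading enzyme screen, cut at about 16% in these data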;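 note: 0% = DMSO wells and 100% = 60 µM reference IDE inhibitor Ii1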); details: FAbetaB cleavage, at 5.59 µM, active compounds read high
[4] = cytotoxicity in HEK cells, cytotoxicity control for IDE inhibitor project, cell-based, luminescence (AID 449730; in the data active = inhibition above about 22%;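 note: 0% = vehicle wells and 100% = reference cytotoxic drug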); details: HEK293 cytotoxicity, ATP luminescence; at 5.59 µM; active compounds read high
[5] = target: Receptor-interacting serine/threonine-protein kinase 2 (Homo sapiens) (UniProt O43353); assay: NOD2-RIPK2 binding disruptors, retest, confirmation, fluorescence, CHO cells, BLA complementation, triplicate (AID 624370;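 active = mean inhibition across replicates above a set limit taken from the earlier primary screen, cut at about 21% in these data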;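 note: 0% = DMSO-only wells and the high end = clavulanate BLA-blocked wells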); details: CCF4 FRET, at 4.98 µM, active compounds read high
[6] = beta-lactamase reporter inhibitors in CHO cells, confirmation, artefact control for NOD2-RIPK2 interaction inhibitor project, cell-based, CHO-K1 CMV-bla, CCF4 FRET, fluorescence (AID 624371;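 active = mean inhibition above the low-control mean inhibition plus three low-control SD, cut at about 11% in these data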;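 note: 0% = DMSO only wells and 100% = clavulanate high control wells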); details: CCF4 FRET ratio, counterscreen, at 4.98 µM, active compounds read high
[7] = target: Serine protease HTRA1 (Homo sapiens) (UniProt Q92743); assay: HTRA1 protease inhibitors, retest, confirmation, biochemical, fluorescence polarization (AID 540248;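 active = mean inhibition over three repeats above a set limit taken from the earlier primary screen, cut at about 37% in these data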;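 note: 0% = HTRA1 with DMSO and 100% = wells lacking HTRA1; inhibitors block probe binding so polarization drops and inhibition rises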); details: recombinant HTRA1, FP-rhodamine activity-based probe, at 5.96 µM, active compounds read high
[8] = system: HIV-1 integrase (multimerization); assay: HIV-1 IN multimer formation enhancers, counter-screen for LEDGF/p75 integration inhibitor project, biochemical, TR-FRET (AID 1053131; in the data active = activation above about 8.9%); details: TR-FRET HIV-1 integrase multimerization, at 7.7 µM, active compounds read high
[9] = TR-FRET optical interference artefacts, confirmation, artefact control for LEDGF/p75-dependent integration inhibitor project, biochemical, HIV-1 IN multimerization (AID 1053135); details: TR-FRET optical interference counterscreen, at 7.7 µM, active compounds read high;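 note: 0% = integrase with antibodies and DMSO and 100% = antibodies without integrase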
[10] = system: HIV-1 integrase / human LEDGF/p75 complex; assay: inhibitors of HIV-1 IN-LEDGF/p75 DNA integration, confirmation, biochemical, TR-FRET (AID 1053136; in the data active = inhibition above about 14%); details: TR-FRET LEDGF/p75-dependent HIV-1 integration, at 3.7 µM, active compounds read high
[11] = STAT1 signaling activators, confirmation, cell-based, HTS, luciferase reporter (AID 1262;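 active = activation above a set limit carried over from the earlier primary STAT1 screen, cut at about 140% in these data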;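 note: simple ratio to median IFN-gamma plus DMSO wells so 0% means no light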); details: NIH 3T3 STAT1-luciferase reporter, IFN-gamma potentiation, luminescence; at 5.7 µM; active compounds read high; 100% = IFN-gamma EC80 alone, no compound
[12] = NF-kB reporter activators, TNF-alpha stimulated, counter-screen for STAT1 activator project, cell-based, HEK293T, luciferase luminescence (AID 1306;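 active = activation above the mean of solvent-only control wells plus 3 SD, set per campaign, cut at about 130% in these data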;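 note: TNF-alpha given at a submaximal dose yielding about 80% of full reporter signal; values are well signal over median control so 100% means no change and 0% no light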); details: at 5.7 µM, active compounds read high, 100% = TNF-alpha with vehicle only
[13] = target: Signal transducer and activator of transcription 3 (Homo sapiens) (UniProt P40763); assay: STAT3 reporter activation by STAT1 hits, confirmation, counter-screen for STAT1 activator project, U3A cells, luciferase, luminescence (AID 1316;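 active = activation above the solvent-only control well mean plus 3 SD, set per plate batch, cut at about 110% in these data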;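 note: 0% = no luminescence and 100% = median IL-6 plus DMSO wells; higher means more STAT3 reporter activation so hits are non-selective activators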); details: IL-6, luminescence, at 5.7 µM, active compounds read high, 100 = IL-6 alone, no compound effect, cells lack STAT1
[14] = STAT3 reporter inhibitors, retest of hits, confirmation, U3A cells, luciferase, luminescence (AID 1265;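 active = inhibition above the hit cutoff computed for the primary STAT3 screen, cut at about 44% in these data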;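 note: 0% = IL-6 plus DMSO and 100% = IL-6 plus nifuroxazide control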); details: IL-6 STAT3 luciferase reporter, at 5.7 µM, active compounds read high, cell line lacks STAT1
[15] = NF-kB reporter inhibitors in human cells, confirmation, counter-screen for STAT3 inhibitor project, cell-based, HEK293T, luciferase, TNF-alpha stimulus (AID 1308;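 active = inhibition above the mean of solvent-only control wells plus 3 SD, cutoff set per campaign, cut at about 13% in these data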;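 note: 0% = TNF-alpha with DMSO and 100% = TNF-alpha with MG high control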); details: TNF-alpha induced, at 5.7 µM, active compounds read high
[16] = STAT1 reporter inhibitors, IFN-gamma induced, confirmation, counter-screen for STAT3 inhibitor project, cell-based, NIH 3T3, luciferase luminescence (AID 1317;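 active = inhibition above the mean plus 3 SD of solvent-only control wells, limit set per screening run, cut at about 16% in these data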;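 note: 0% = DMSO with IFN-gamma and 100% = nifuroxazide control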); details: NIH 3T3 STAT1-luciferase reporter, at 5.7 µM, active compounds read high
[17] = KLF5 expression inhibitors, confirmation, DLD-1 cells, luminescence (AID 1834;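 active = inhibition above a set limit taken from the earlier primary screen, cut at about 63% in these data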;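 note: 0% = DMSO wells and 100% = LY294002 at 200 µM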); details: DLD-1 KLF5 promoter firefly luciferase reporter, at 4 µM, active compounds read high
[18] = cytotoxicity in rat IEC-6 cells, cytotoxicity control for KLF5 inhibitor project, cell-based, luminescence, triplicate (AID 1905; in the data active = inhibition above about 23%;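 note: cells exposed to compounds for 48 hours before viability read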); details: IEC-6 rat intestinal cells, viability luminescence; at 4 µM; active compounds read high
[19] = target: Nuclear receptor coactivator 3 (Homo sapiens) (UniProt Q9Y6Q9); assay: SRC3 coactivator transcriptional activity inhibitors, confirmation, cell-based, luminescence, quadruplicate (AID 588792;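 active = mean inhibition over 43.08%, the solvent-only control mean plus 3 SD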;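 note: 0% = DMSO treated cells and 100% = gossypol at 36 µM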); details: HEK293 GAL4-SRC3 luciferase reporter, at 3.6 µM, active compounds read high
Sequence of Nuclear receptor coactivator 3 (Homo sapiens) (Q9Y6Q9 whole entry, looked up, the tested form may be a part): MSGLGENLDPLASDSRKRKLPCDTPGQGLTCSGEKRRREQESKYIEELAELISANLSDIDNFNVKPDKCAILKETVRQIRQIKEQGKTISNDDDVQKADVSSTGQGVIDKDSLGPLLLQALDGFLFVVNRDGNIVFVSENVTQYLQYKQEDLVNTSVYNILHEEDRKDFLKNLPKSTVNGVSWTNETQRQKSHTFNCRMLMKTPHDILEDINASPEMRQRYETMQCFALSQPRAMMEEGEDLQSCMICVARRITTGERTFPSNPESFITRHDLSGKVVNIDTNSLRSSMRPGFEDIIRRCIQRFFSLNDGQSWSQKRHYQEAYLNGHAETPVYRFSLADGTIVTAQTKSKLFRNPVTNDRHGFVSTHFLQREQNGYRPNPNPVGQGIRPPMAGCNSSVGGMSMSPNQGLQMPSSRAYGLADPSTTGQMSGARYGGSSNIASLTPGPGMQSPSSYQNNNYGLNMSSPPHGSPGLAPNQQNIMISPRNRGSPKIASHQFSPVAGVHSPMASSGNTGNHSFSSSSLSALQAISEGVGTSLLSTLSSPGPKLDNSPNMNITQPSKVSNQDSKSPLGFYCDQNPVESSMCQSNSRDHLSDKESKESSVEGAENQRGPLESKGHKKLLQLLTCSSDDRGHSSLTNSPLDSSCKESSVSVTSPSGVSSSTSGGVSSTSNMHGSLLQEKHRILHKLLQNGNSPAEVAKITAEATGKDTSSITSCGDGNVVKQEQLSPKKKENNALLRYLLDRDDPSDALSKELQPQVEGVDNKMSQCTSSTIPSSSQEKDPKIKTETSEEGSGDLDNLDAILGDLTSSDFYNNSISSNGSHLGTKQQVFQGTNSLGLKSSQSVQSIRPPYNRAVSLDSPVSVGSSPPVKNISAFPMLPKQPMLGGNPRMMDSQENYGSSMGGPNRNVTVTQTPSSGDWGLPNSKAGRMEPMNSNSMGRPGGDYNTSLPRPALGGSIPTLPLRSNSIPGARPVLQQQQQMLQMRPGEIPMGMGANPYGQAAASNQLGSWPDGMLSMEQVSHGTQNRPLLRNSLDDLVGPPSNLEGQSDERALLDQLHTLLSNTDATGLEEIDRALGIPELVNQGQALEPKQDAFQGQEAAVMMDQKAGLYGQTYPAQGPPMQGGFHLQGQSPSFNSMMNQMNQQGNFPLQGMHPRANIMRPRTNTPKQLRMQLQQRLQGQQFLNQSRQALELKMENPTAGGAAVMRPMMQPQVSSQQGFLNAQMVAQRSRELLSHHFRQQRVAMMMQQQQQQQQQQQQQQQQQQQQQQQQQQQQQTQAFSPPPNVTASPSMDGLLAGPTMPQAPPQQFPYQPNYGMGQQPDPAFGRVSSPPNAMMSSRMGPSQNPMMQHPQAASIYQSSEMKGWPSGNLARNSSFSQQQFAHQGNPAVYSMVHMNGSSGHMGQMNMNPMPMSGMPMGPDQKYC

[20] = system: transactivating tegument protein VP16 (Human herpesvirus 1), Gal4-VP16 luciferase reporter; assay: VP16 transactivation inhibitors, counter-screen for SRC3 inhibitor project, cell-based, luminescence, high throughput (AID 588794; in the data active = inhibition above about 30%); details: mammalian cells, VP16-driven luciferase reporter luminescence; at 3.6 µM; active compounds read high
[21] = target: Nuclear receptor coactivator 1 (Homo sapiens) (UniProt Q15788); assay: SRC1 coactivator transcriptional activity inhibitors, confirmation, cell-based, luminescence, quadruplicate (AID 588820;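 active = mean inhibition above 46.68%, the untreated control wells mean plus 3 SD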;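 note: 0% = DMSO wells and 100% = gossypol 36 µM treated wells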); details: HEK293 GAL4-SRC1 luciferase reporter, at 3.6 µM, active compounds read high
Sequence of Nuclear receptor coactivator 1 (Homo sapiens) (Q15788 whole entry, looked up, the tested form may be a part): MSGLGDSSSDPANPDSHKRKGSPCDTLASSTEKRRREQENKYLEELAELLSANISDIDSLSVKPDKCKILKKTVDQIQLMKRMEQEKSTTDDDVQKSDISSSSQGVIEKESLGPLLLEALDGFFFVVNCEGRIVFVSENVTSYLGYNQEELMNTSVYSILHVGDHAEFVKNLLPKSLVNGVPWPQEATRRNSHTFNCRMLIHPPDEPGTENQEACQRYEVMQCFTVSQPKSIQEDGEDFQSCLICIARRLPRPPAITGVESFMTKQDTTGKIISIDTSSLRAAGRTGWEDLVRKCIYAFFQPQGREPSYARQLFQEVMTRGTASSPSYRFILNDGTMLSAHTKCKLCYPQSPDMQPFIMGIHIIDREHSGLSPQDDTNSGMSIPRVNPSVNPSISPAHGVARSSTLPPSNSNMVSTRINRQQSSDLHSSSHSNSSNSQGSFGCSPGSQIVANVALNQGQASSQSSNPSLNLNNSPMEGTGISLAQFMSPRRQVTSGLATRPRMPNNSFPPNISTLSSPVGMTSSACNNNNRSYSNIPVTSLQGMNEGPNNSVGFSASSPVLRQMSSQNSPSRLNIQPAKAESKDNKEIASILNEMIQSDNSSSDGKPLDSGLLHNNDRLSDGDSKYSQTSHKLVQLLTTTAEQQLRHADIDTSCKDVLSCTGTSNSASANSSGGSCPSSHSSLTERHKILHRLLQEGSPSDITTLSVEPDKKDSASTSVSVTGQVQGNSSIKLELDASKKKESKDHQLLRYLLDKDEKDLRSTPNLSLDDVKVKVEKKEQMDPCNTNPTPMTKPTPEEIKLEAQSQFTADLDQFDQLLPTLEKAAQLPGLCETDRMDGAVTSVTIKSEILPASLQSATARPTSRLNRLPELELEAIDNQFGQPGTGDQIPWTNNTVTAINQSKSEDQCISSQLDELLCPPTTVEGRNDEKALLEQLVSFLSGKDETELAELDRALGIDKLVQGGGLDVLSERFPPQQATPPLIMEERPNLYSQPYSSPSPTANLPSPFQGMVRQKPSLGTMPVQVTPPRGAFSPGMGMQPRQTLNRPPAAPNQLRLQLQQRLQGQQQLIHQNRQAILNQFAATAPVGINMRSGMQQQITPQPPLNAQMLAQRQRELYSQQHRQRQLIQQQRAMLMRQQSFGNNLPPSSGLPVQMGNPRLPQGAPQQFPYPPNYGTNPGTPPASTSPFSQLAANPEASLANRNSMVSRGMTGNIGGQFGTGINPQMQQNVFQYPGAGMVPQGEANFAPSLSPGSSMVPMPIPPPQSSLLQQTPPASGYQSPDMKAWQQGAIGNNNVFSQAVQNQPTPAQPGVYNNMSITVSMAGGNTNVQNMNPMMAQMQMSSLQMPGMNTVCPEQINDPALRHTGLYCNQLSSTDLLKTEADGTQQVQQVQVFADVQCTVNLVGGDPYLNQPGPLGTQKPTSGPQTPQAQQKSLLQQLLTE

[22] = VP16 transactivation inhibitors, counter-screen for SRC1 inhibitor project, cell-based, luminescence, high throughput (AID 588824; in the data active = inhibition above about 25%); details: cell-based VP16 transactivation luciferase luminescence; at 3.6 µM; active compounds read high
[23] = target: Photoreceptor-specific nuclear receptor (Homo sapiens) (UniProt Q9Y5X4); assay: NR2E3 agonist confirmation in cells, cell-based, luminescence, CHO-S two-hybrid (AID 624378;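 active = average inhibition above a cutoff equal to the mean inhibition of all tested compounds plus one SD, cut at about 70% in these data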;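 note: 0% = DMSO in NR2E3 cells and 100% = DMSO in cells lacking NR2E3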); details: CHO-S mammalian two-hybrid NR2E3-NCOR, luciferase luminescence; at 3.98 µM; active compounds read high
Sequence of Photoreceptor-specific nuclear receptor (Homo sapiens) (Q9Y5X4 whole entry, looked up, the tested form may be a part): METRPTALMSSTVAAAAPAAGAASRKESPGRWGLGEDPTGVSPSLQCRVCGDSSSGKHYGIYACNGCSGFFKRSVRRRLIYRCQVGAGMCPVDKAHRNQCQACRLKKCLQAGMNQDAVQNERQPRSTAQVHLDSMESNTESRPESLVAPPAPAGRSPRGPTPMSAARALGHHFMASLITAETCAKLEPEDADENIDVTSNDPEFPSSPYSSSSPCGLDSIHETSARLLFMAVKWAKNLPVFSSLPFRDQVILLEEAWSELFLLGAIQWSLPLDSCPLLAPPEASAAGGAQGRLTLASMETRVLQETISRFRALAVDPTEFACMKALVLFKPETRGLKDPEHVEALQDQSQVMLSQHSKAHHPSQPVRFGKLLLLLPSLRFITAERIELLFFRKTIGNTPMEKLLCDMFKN

[24] = GAL4-VP16 reporter modulators, confirmation, counter-screen for NR2E3 agonist project, cell-based, luminescence, CHO-S, high throughput (AID 624379;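 active = mean inhibition above a cutoff equal to the average over all tested compounds plus one standard deviation, cut at about 70% in these data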;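 note: 0% = DMSO with VP16-transfected cells and 100% = DMSO with cells lacking VP16; higher means less reporter light so more repression of VP16 activity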); details: CHO-S GAL4-VP16 luciferase reporter, at 3.98 µM, active compounds read high
[25] = StAR promoter reporter inhibitors, counter-screen for LRH-1 inverse agonist project, cell-based, luminescence, high throughput (AID 651611; in the data active = inhibition above about 28%); details: StAR promoter luciferase reporter counterscreen, at 3.6 µM, active compounds read high
[26] = target: Nuclear receptor subfamily 5 group A member 2 (Homo sapiens) (UniProt O00482); assay: LRH-1 (NR5A2) inverse agonists, retest, confirmation, cell-based, luminescence (AID 651613; in the data active = inhibition above about 42%;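 note: HEK293T cells co-transfected with LRH-1 and StAR promoter luciferase reporter; 0% = vehicle wells and 100% = parental cells lacking receptor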); details: cell-based LRH-1 luciferase reporter, inverse agonism; at 3.6 µM; active compounds read high
Sequence of Nuclear receptor subfamily 5 group A member 2 (Homo sapiens) (O00482 whole entry, looked up): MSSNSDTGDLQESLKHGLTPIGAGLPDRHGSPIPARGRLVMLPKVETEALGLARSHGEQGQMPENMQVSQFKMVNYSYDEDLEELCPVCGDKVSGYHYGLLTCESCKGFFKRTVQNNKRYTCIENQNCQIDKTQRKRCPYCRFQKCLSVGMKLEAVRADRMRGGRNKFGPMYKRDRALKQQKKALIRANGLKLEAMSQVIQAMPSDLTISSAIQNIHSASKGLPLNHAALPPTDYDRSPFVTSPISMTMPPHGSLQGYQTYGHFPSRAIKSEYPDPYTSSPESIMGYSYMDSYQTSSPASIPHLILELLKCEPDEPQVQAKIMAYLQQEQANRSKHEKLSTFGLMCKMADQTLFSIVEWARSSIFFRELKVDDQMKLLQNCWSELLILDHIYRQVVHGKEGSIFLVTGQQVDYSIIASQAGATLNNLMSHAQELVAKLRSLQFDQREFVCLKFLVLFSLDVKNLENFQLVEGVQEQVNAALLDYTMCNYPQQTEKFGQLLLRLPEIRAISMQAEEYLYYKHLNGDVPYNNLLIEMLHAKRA

[27] = target: Steroidogenic factor 1 (Homo sapiens) (UniProt Q13285); assay: SF1 (NR5A1) inverse agonists, counter-screen for LRH-1 inverse agonist project, cell-based, luminescence, high throughput (AID 651614; in the data active = inhibition above about 44%;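 note: cells cotransfected with StAR promoter reporter and SF1 expression vector; 0% = vehicle on cells with receptor and 100% = vehicle on cells lacking receptor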); details: cell-based SF1 luciferase reporter, at 3.6 µM, active compounds read high
Sequence of Steroidogenic factor 1 (Homo sapiens) (Q13285 whole entry, looked up, the tested form may be a part): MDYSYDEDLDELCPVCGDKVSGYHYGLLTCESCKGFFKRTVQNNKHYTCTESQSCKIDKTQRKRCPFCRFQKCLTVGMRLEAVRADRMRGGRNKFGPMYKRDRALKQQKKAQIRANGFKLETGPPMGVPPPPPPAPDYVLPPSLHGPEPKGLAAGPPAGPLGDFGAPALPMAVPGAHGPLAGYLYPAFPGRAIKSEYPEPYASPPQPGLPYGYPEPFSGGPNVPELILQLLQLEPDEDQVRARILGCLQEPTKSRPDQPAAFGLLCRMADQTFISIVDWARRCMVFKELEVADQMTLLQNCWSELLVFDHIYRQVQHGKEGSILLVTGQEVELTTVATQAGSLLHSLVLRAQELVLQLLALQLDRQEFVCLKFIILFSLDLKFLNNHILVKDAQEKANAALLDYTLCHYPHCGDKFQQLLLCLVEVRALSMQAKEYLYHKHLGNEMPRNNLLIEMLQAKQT

[28] = VP16 transactivation reporter inhibitors, counter-screen for LRH-1 inverse agonist project, cell-based, luminescence, high throughput (AID 651615; in the data active = inhibition above about 33%); details: Gal4-VP16 luciferase reporter cells, at 3.6 µM, active compounds read high
[29] = Gal4-VP16 luciferase reporter inhibitors, counter-screen for COUP-TFII antagonist project, cell-based, luminescence, HEK293 (AID 687007; in the data active = inhibition above about 13%); details: at 8.5 µM, active compounds read high
[30] = target: COUP transcription factor 2 (Homo sapiens) (UniProt P24468); assay: NR2F2 transcriptional activity inhibitors, confirmation, cell-based, luciferase reporter, HEK293, triplicate (AID 687008;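 active = mean inhibition over three repeats above a set limit taken from the earlier primary screen, cut at about 38% in these data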;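 note: 100% = cells given the luciferase reporter alone without the COUP-TF2 vector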); details: HEK293 NGFI-A luciferase reporter, luminescence; at 8.5 µM; active compounds read high
Sequence of COUP transcription factor 2 (Homo sapiens) (P24468 whole entry, looked up): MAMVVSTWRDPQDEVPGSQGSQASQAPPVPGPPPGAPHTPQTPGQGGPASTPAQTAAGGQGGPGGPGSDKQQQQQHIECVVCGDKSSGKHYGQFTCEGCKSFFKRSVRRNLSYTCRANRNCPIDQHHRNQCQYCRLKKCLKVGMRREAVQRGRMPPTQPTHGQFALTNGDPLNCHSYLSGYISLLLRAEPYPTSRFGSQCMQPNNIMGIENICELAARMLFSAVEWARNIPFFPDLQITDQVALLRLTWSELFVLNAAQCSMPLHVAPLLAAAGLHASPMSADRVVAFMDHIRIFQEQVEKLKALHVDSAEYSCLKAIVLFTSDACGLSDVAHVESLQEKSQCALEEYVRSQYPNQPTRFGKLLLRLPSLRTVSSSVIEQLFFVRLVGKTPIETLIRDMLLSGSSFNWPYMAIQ

[31] = target: Toll-like receptor 9 (Homo sapiens) (UniProt Q9NR96); assay: TLR9-MyD88 association inhibitors, retest, confirmation, cell-based, CHO, BLA complementation, fluorescence, triplicate (AID 540250;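 active = mean inhibition across three repeats above about 21% taken from the earlier screen, limit read from the data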;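 note: blue over green emission ratio reports constitutive TLR9 MyD88 association via BLA complementation; 0% = DMSO vehicle wells and 100% = clavulanate BLA inhibitor wells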); details: CCF4 FRET ratio, at 4.98 µM, active compounds read high
[32] = beta-lactamase reporter inhibitors in CHO cells, artefact control for TLR9-MyD88 binding inhibitor project, cell-based, fluorescence (AID 540251;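 active = mean inhibition above a 50% cutoff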;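 note: counterscreen of TLR9-MyD88 hits on CMV-driven BLA in CHO-K1 cells; 0% = DMSO alone and 100% = clavulanate blocking BLA; higher means less blue over green ratio so more BLA blockade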); details: CHO-BLA cells, CCF4 FRET ratio, at 4.98 µM, active compounds read high
[33] = CHO cell viability loss – luminescence, single concentration, cytotoxicity control for TLR9-MyD88 binding inhibitor project (AID 588336; in the data active = inhibition above about 11%); details: TLR9-MyD88 CHO cells cytotoxicity, at 4.98 µM, active compounds read high
[34] = growth loss of phage-infected RecBCD+ E. coli, confirmation, RecBCD inhibitor project, absorbance, E. coli V66, T4 gene 2 phage (AID 651982;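 active = mean inhibition over triplicates exceeding the hit threshold derived in the original primary screen, cut at about 11% in these data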); details: E. coli V66 + T4 2- phage, growth OD; at 11.9 µM; active compounds read high
[35] = E. coli viability inhibition, counter-screen for RecBCD inhibitor project, absorbance, high throughput (AID 651983; in the data active = inhibition above about 20%;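 note: E. coli strain V66 grown with compound alone and no phage infection; 0% = bacteria with DMSO vehicle only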); details: absorbance (OD) growth, at 11.9 µM, active compounds read high
[36] = growth loss of phage-infected AddAB-carrying E. coli, confirmation, counter-screen for RecBCD inhibitor project, absorbance, E. coli V3065, T4 phage (AID 651984;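 active = mean inhibition above the solvent-only control wells' mean plus 3 SD, cut at about 22% in these data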;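 note: higher means less bacterial growth from phage killing when AddAB is blocked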); details: E. coli expressing H. pylori AddAB + T4 phage, OD growth; at 11.9 µM; active compounds read high; gene 2 mutant T4, recBCD-deleted host
[37] = compounds interfering with TAMRA-BSA probe, counter-screen for TCR-CD3 interaction inhibitor project, biochemical, fluorescence, TAMRA-labeled BSA (AID 652035; in the data active = inhibition above about 23%;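 note: 0% = buffer low control and 100% = reference high control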); details: TAMRA-labeled BSA probe fluorescence counterscreen; at 9.4 µM; active compounds read high
[38] = system: T-cell receptor (TCR)-CD3 interaction, human; assay: TCR-CD3 interaction inhibitors, retest, confirmation, biochemical, fluorescence, TAMRA-labeled TCR probe (AID 652036; in the data active = inhibition above about 19%); details: TAMRA-labeled TCR probe fluorescence binding assay; at 9.4 µM; active compounds read high
[39] = target: (Lyso)-N-acylphosphatidylethanolamine lipase (Mus musculus) (UniProt Q8VD66); assay: ABHD4 inhibitors, retest, confirmation, biochemical, fluorescence polarization, mouse (AID 720658;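 active = mean inhibition across replicates above the hit cutoff set in the primary screen, cut at about 30% in these data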;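 note: 0% = wild-type ABHD4 with DMSO and 100% = catalytically dead S159A mutant with DMSO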); details: purified mABHD4, FP-Rh probe fluorescence polarization; at 8.92 µM; active compounds read high
Sequence of (Lyso)-N-acylphosphatidylethanolamine lipase (Mus musculus) (Q8VD66 whole entry, looked up): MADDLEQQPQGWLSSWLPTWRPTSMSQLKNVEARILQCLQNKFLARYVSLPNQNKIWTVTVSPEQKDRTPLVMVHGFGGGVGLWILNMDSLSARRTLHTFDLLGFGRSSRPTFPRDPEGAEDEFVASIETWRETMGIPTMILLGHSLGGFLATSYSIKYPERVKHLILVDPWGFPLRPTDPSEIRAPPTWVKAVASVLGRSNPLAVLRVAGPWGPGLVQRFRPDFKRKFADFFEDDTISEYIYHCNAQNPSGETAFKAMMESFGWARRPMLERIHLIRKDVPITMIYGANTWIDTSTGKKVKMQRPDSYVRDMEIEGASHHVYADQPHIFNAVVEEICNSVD

## O=C(/C=C/c1ccc(N2CCOCC2)cc1)c1ccccc1
[1]
  inhibition: 21.1%
[2]
  inhibition: 45.8% (active)
[3]
  inhibition: 14.1%
[4]
  inhibition: 15.4%
[5]
  inhibition: 29% (active)
[6]
  inhibition: 31.2% (active)

## NNc1cccc(C=Cc2ccccc2)cc1=O
[7]
  inhibition: 47.8% (active)
[8]
  activation: 13.3% (active)
[9]
  inhibition: -47.7%
[10]
  inhibition: 33.8% (active)

## Cc1ccc(NC(=O)Nc2ccc3oc(C)nc3c2)cc1
[11]
  activation (% of control): 200% (active)
[12]
  activation (% of control): 128%
[13]
  activation (% of control): 102%

## CCCCCCCCn1c2c(c(=N)c3c1CCC3)CCCC2
[1]
  inhibition: 23.3%
[2]
  inhibition: 27.8% (active)
[14]
  inhibition: 86.6% (active)
[15]
  inhibition: 43.9% (active)
[16]
  inhibition: 28.9% (active)
[17]
  inhibition: 115% (active)
[18]
  inhibition: 23.5% (active)
[19]
  inhibition: 85.1% (active)
[20]
  inhibition: 87.4% (active)
[21]
  inhibition: 66.6% (active)
[22]
  inhibition: 87.6% (active)
[23]
  inhibition: 99.3% (active)
[24]
  inhibition: 91.4% (active)
[25]
  inhibition: 78.1% (active)
[26]
  inhibition: 110% (active)
[27]
  inhibition: 96.5% (active)
[28]
  inhibition: 96.8% (active)
[29]
  inhibition: 32.1% (active)
[30]
  inhibition: 87.4% (active)

## Cc1[nH]n(-c2ccccc2)c(=O)c1/C=N/NC(=O)c1ccoc1C
[11]
  activation (% of control): 120%
[12]
  activation (% of control): 117%
[13]
  activation (% of control): 108%

## CN(O)C(=S)c1ccccc1
[31]
  inhibition: 5.28%
[32]
  inhibition: 0.06%
[33]
  inhibition: 97.2% (active)
[23]
  inhibition: -14.5%
[24]
  inhibition: -3.62%
[34]
  inhibition: 53% (active)
[35]
  inhibition: 62.5% (active)
[36]
  inhibition: 84.6% (active)
[29]
  inhibition: -6.65%
[30]
  inhibition: -5.38%
[8]
  activation: 0.55%
[9]
  inhibition: -2.07%
[10]
  inhibition: -6.13%

## NC1=CC(=O)C(=O)c2cccnc21
[7]
  inhibition: 24.5%
[25]
  inhibition: 35.9% (active)
[26]
  inhibition: 47.5% (active)
[27]
  inhibition: 45.5% (active)
[28]
  inhibition: 8.35%
[37]
  inhibition: 6.36%
[38]
  inhibition: 11.5%
[39]
  inhibition: 68.3% (active)
[8]
  activation: 45.1% (active)
[9]
  inhibition: -160%
[10]
  inhibition: 79.9% (active)

## Cc1cc2nc(SCCN3CCOCC3)[nH]c2cc1C
[11]
  activation (% of control): 157% (active)
[12]
  activation (% of control): 119%
[13]
  activation (% of control): 121% (active)
